Shown are actives, neighbours in structure and some others; about 4.6% of the full set was active somewhere.
tim23-1 inh = tim23-1 yeast growth inhibition; AID 463212; inhibition, % at 20 µM; S. cerevisiae tim23-1 growth, BacTiter-Glo luminescence, 24 h; hit rate 1.3% among 330,000;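 active = growth inhibition of the mutant yeast at or above 50%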;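 also: temperature-sensitive mutant grown at 25 °C; plate controls were DMSO-treated mutant yeast for no effect and medium wells lacking yeast for full effect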
V-ATPase pH = alters yeast V-ATPase proton transport. response, % at 10 µM. hit rate 0.37% among 350,000. S. cerevisiae, pHLuorin cytosolic pH fluorescence; in the data active = response mostly above about 7.3%, no sharp cut-off; inactive = mostly below about 5.4%; also: actives read high
PfHsp90 yeast 2 = growth inhibition of yeast expressing Plasmodium Hsp90; S. cerevisiae expressing PfHsp90, BacTiter-Glo ATP, 48 h; yeast lacking PDR1 and PDR3 efflux regulators; inhibition, % at 9.4 µM; hit rate 0.32% among 310,000; AID 504621;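 active = every replicate shows inhibition above about 80%, whatever the replicate mean, limit read from the data; inconclusive = mean inhibition reaches the set limit but some replicate falls short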;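 also: 0% = DMSO neutral controls and 100% = 20 µM radicicol positive controls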
SKKanGAS inh = inhibitors of SKKanGAS S. pyogenes growth in kanamycin (SK-promoter or general growth effect) | AID 1662 | hit rate 1.3% among 300,000 | inhibition, % at 7.5 µM | BacTiter-Glo, 6 h;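 active = mean replicate score, as percent of positive control median, at least 50; inconclusive = mean below 50 but one replicate at or above 50; inactive = mean and every replicate below 50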;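 also: strain carries kanamycin resistance gene driven by streptokinase promoter and grows in 40 µg/ml kanamycin; loss of luminescence reflects streptokinase promoter inhibition or plain growth inhibition; 0% = median of DMSO wells and 100% = positive control at its reference dose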
tim10-1 inh = growth inhibitors of tim10-1 mutant yeast. inhibition, % at 20 µM. S. cerevisiae tim10-1 ts strain growth, BacTiter-Glo, 24 h. AID 463190. hit rate 2.2% among 330,000;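 active = inhibition of at least 40%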;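 also: mutant grown at 25 °C; 0% = DMSO wells with yeast and 100% = wells holding no yeast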
TIM10 inh = growth inhibitors of TIM10 yeast strain | hit rate 1.4% among 330,000 | S. cerevisiae TIM10 strain growth, BacTiter-Glo luminescence, 24 h | AID 463195 | inhibition, % at 10 µM;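 active = inhibition of 40% or more at the single tested concentration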;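 also: wild-type TIM10 isogenic control strain grown at permissive 25 °C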
tim10-1 confirm = confirmation of tim10-1 mutant yeast growth inhibitors; S. cerevisiae tim10-1 ts strain growth, BacTiter-Glo, 24 h; shares compounds with tim10-1 inh; inhibition, % at 20 µM; AID 463213; hit rate 56% among 7,400;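 active = inhibition of yeast growth at or above a set limit in either of two repeat tests at 20 µM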;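 also: tim10-1 mutant grown at permissive 25 °C to find synthetic lethal compounds; 0% = DMSO yeast wells and 100% = medium wells without yeast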
TIM10 conf = confirmation of TIM10 yeast growth inhibitors. hit rate 63% among 4,600. AID 463215. S. cerevisiae tim10 strain growth, BacTiter-Glo luminescence, 24 h. inhibition, % at 10 µM. shares compounds with TIM10 inh;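 active = inhibition of yeast growth at or above a set limit in either of two replicates at 10 µM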;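 also: this counterscreen used the strain with wild-type TIM10; 0% = yeast with DMSO and 100% = medium wells lacking yeast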
tim23-1 confirm = tim23-1 yeast growth inhibition, confirmed. inhibition, % at 20 µM. AID 463218. hit rate 83% among 4,400. S. cerevisiae tim23-1 growth, BacTiter-Glo luminescence, 24 h. shares compounds with tim23-1 inh;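 active = inhibition above about 39% in either of two replicate wells at 20 µM, limit read from the data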;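 also: temperature-sensitive tim23-1 mutant grown at 25 °C; 0% = DMSO wells with yeast and 100% = medium wells without yeast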
An asterisk follows results filed as active; u = inconclusive; x = not tested or not shown.

SMILES	tim23-1 inh	V-ATPase pH	PfHsp90 yeast 2	SKKanGAS inh	tim10-1 inh	TIM10 inh	tim10-1 confirm	TIM10 conf	tim23-1 confirm
Cc1c(C(=O)N2CCCCC2C)sc2ncnc(N3CCc4ccccc4C3)c12 (stereo not drawn)	3	x	2	6	23	25	x	x	x
CC1(C)CC(=O)C2=C(C1)NC1=C(C(=O)c3ccccc31)C2c1ccc(Cl)cc1 (stereo not drawn)	52*	-5	-36	32	50*	40*	36*	22	46*
CC(C)CNC(=S)NC(=O)c1csc([N+](=O)[O-])c1	63*	4	-12	11	42*	37	32*	x	64*
CC(=O)Oc1cccc(/C=c2\sc3nc(-c4ccco4)nn3c2=O)c1	61*	-1	-2	-4	54*	16	43*	x	63*
COc1cc(CCC(=O)Nc2nccs2)cc(OC)c1OC	18	1	7	0	6	3	x	x	x
CS(=O)(=O)c1ccc(-c2sc3ccccc3c2C(=O)NCCCN2CCOCC2)cc1	-9	5	-11	x	-3	-11	x	x	x
N#CCCN(C(=S)Nc1ccc(S(=O)(=O)N2CCOCC2)cc1)c1ccccc1F	5	-2	6	x	9	0	x	x	x
CC(CN1CCCCC1)NC(=O)c1cccs1 (stereo not drawn)	13	-2	-8	-1	5	-5	x	x	x
Cc1cccc(/C(N)=N/OC(=O)c2ccc(Br)o2)c1	67*	0	-13	2	43*	69*	47*	63*	57*
O=C(COc1ccc(Br)cc1CO)Nc1ccc(S(=O)(=O)N2CCCCC2)cc1	53*	7	-34	x	40*	39	50*	x	61*
COc1ccc(N(C)S(=O)(=O)c2cccc(C(=O)NC3CCCC(C)C3C)c2)cc1 (stereo not drawn)	26	-7	0	-1	-5	-1	x	x	x
Cc1c(N=c2c(=O)c3ccccc3c2=O)c(=O)n(-c2ccccc2)n1C	11	x	x	13	9	0	x	x	x
Cc1cccc(CS(=O)(=O)c2nnc([C@H](Cc3ccccc3)NC(=O)OC(C)(C)C)o2)c1	55*	4	112*	79*	69*	54*	51*	52*	61*
Cc1ccc(SCc2[nH]nc3c2C(c2ccco2)C(C#N)=C(N)O3)cc1 (stereo not drawn)	68*	0	-8	23	71*	38	55*	x	50*
COC1(C)CC2C(CC1OC(=O)c1cc([N+](=O)[O-])cc([N+](=O)[O-])c1)C2(C)C (stereo not drawn)	65*	2	-7	-1	60*	63*	61*	62*	68*
CSc1cccc(NC(=S)N2CCC(N(C)C3CCCC3)CC2)c1	-8	-6	-23	-5	-4	-13	x	x	x
O=C1c2ccccc2NC(c2ccc(-c3ccc(Br)cc3)o2)N1O (stereo not drawn)	62*	1	125*	10	46*	44*	28	52*	65*
CC(NCC(O)COc1ccc(Br)cc1)c1ccccc1 (stereo not drawn)	6	3	-13	-4	11	7	x	x	x
CC(C)(C)OC(=O)N1CCC(c2cc(=O)n3[nH]cc(C(=O)NC4CCCC4)c3n2)CC1	11	2	4	1	8	-4	x	x	x
CC(=O)OCCCN1c2ccccc2Nc2nnc(-c3ccccc3)cc21	51*	6	-9	3	47*	51*	32*	30*	49*
O=c1c(O)c(-c2cccs2)oc2ccc(Cl)cc12	53*	3	-7	66*	42*	72*	32*	59*	66*
COc1ccc(-c2nc(-c3ccccc3)c(-c3cccs3)[nH]2)cc1OC	55*	2	-8	-15	41*	34	34*	x	63*
COc1ccc(Oc2cn[nH]c2-c2ccc(O)cc2O)cc1	19	-1	16	-1	14	10	x	x	x
CCN(CC)CCN(C(=O)CCS(=O)(=O)c1ccccc1)c1nc2cc(C)cc(C)c2s1	55*	0	2	u	51*	44*	29	30*	39*
Cn1nc(-c2ccc(Cl)cc2)cc1NC(=O)Nc1ccccc1	20	0	8	-7	24	24	x	x	x

Assay outcomes (PubChem BioAssay)
